Compound activity: PubChem BioAssay, National Center for Advancing Translational Sciences (NCATS)
An excerpt weighted towards active compounds, which were near 2.8% of everything screened.
KCNH2 3.1 block: KCNH2 3.1 (human) potassium channel inhibition. activity change, % (tested at about 1.8 µM). U2OS KCNH2 3.1, thallium flux FluxOr; active compounds read low. hit rate 0.95% among 340,000;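 active = maximum activity change below -70%; inconclusive = maximum activity change from -70% to -50%; inactive = maximum activity change above -50%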;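 note: thallium influx rate constant from kinetic fluorescence after stimulation buffer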
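Kinetic fluorescence (2 min after stimulation buffer) measures Tl+ influx through KCNH2 3.1 expressed by viral transduction in U2OS cells; the rate constant is normalized against DMSO controls serving as positive and negative references.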
GLP1R cytotox: cytotoxicity counter-screen for GLP-1 receptor inverse agonists; HEK293 cAMP-luciferase reporter cells, luminescence, 24 h; Potency, µM (series often up to 38.3 µM), usual class: inhibitors; hit rate 0.13% among 410,000; AID 624418;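 note: loss of luciferase light is scored as toxicity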
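Compound-treated cells are incubated 24 hr at 37 deg C under 5% CO2 after a 12 hour attachment period, then luciferase detection reagent is added and luminescence is measured following 12 min at room temperature; lowered signal indicates toxicity.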
GLP1R inv ag: inverse agonists of human GLP-1 receptor. P43220. HEK293 GLP-1R CRE-luciferase, luminescence, 24 h; GLP-1R form is constitutively active. Potency, µM (highest dose often 38.3 µM), usual class: inhibitors. hit rate 1.6% among 410,000; note: nearly all actives have a fitted effect of over 55% in size
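Constitutively active GLP-1R drives a cAMP-responsive luciferase in stably transfected HEK293 cells; test compounds are added after overnight (12 h) attachment and left 24 hr, and signal loss in luminescence marks inhibition.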
GLS inhibitor: blocks human kidney-isoform glutaminase activity. O94925. GLS enzymatic activity, qHTS titration. Potency, µM (top dose mostly 45.5 µM), usual class: inhibitors. hit rate 0.21% among 410,000
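Two-point fluorescence kinetic (t0, 30 min RT) for hKGA; glutamate detected via glutamate oxidase–HRP–Amplex Red. Substrate: 1 mM L-glutamine solution; buffer 45 mM KH2PO4, pH 8.2.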
hERG WT inh: KCNH2 (human, wildtype) channel inhibition; Q12809; U2OS, BacMam KCNH2, thallium flux FluxOr; active compounds read low; activity change, % at 1.84 µM; hit rate 0.37% among 340,000; AID 720551;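 active = maximum activity change below -70%; inconclusive = maximum activity change between -70% and -50%; inactive = maximum activity change above -50%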
Target sequence (Q12809 whole entry, looked up): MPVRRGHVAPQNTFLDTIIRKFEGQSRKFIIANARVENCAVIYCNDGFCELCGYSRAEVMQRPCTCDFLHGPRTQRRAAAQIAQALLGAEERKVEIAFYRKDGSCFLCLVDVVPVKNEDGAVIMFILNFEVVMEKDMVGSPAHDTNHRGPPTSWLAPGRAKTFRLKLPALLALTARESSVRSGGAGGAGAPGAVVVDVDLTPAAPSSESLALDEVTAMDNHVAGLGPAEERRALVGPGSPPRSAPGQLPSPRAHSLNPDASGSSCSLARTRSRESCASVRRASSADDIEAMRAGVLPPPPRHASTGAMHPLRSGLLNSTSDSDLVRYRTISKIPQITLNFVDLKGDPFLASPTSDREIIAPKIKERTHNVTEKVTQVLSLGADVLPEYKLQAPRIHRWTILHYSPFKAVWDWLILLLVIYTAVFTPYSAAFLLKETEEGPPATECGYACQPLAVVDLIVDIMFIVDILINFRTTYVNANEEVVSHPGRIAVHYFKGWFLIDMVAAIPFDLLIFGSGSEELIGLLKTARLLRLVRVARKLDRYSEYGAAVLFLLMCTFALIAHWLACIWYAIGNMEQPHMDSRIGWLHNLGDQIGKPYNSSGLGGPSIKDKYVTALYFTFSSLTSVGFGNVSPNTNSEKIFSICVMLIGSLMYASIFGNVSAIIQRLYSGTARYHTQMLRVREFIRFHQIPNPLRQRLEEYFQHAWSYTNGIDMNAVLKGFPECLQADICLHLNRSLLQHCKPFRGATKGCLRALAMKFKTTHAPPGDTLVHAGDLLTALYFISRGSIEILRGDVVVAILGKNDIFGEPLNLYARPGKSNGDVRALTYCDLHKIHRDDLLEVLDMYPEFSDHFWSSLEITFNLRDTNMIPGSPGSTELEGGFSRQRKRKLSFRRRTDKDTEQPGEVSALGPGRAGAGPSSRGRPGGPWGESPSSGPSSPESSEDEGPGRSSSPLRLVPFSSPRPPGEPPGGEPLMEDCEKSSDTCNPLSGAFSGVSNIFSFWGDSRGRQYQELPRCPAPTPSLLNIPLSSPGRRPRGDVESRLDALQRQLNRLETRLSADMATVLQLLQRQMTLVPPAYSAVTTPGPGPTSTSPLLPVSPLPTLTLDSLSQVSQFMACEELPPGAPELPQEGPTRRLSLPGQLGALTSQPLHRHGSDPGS
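U2OS cells transduced with wild-type KCNH2 virus are loaded with FluxOr dye for 45 min, and thallium flux is measured in kinetic reads before and after stimulation buffer. Rate constants are normalized to DMSO controls.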
GLP-1R agonist: agonists of human GLP-1 receptor. P43220. HEK293 GLP-1R CRE-luciferase, luminescence, 4-6 h; cells express a hypersensitive GLP-1R form. Potency, µM (highest dose often 45.6 µM), actives largely listed as activators. hit rate 0.007% among 380,000
Of the large screens only hits and unclear results are named; the others gave an inactive call. Unless noted, calls come from the whole dose curve; as a rule, active = well fitted curve in the direction sought with a large enough effect; inconclusive = small, poorly fitted or top-dose-only effect, or another doubt; inactive = no such curve, though single readings can be large; an effect the other way counts as inactive or inconclusive.

COc1ccc(OC)c(CNC(=O)c2ccc3nc(C(C)C)oc3c2)c1	none (no result: KCNH2 3.1 block, hERG WT inh, GLP-1R agonist)
CCCN1C(=O)c2ccccc2NC1c1ccc(Cl)c(Cl)c1 (centres undefined)	GLP1R inv ag 11µM
COc1cc(N(C)C)ccc1C=c1c2ccccc2n2c1cc(-c1ccccc1)[n+]2C	GLP1R cytotox 13µM, GLP1R inv ag 8.9µM, GLS inhibitor inconclusive (no result: KCNH2 3.1 block)
COc1ccccc1C1=CC(=O)C[C@H](c2ccc(Cl)cc2)C1	none
COC(=O)c1ccccc1NC(=O)Cn1nc(C(F)(F)F)c2c1CCCC2	GLP1R inv ag 11µM (no result: KCNH2 3.1 block, hERG WT inh, GLP-1R agonist)
COc1ccccc1NS(=O)(=O)c1cccc(C(=O)NC2CCN(Cc3ccccc3)CC2)c1	GLP1R inv ag inconclusive
CC(=O)N1CCc2cc(S(=O)(=O)NC(Cc3ccccc3)C(=O)NCc3ccccc3)ccc21 (centres undefined)	none (no result: KCNH2 3.1 block, hERG WT inh, GLP-1R agonist)
COc1cccc(NC(=O)Cn2c(=O)c3cccn3c3ccc(F)cc32)c1	none (no result: KCNH2 3.1 block, hERG WT inh, GLP-1R agonist)
COc1cc(C)ccc1OCCn1c(-c2ccc(Cl)cc2)nc2ccccc2c1=O	none (no result: KCNH2 3.1 block, hERG WT inh, GLP-1R agonist)
COc1cc(SC)ccc1C(=O)Nc1ccc(Cl)cn1	GLP1R inv ag 2.2µM
COc1cc(OC)cc(C(=O)Nc2ccc(-c3nc4ccccc4o3)cc2)c1	KCNH2 3.1 block -112, GLP1R inv ag inconclusive
COc1ccc(C(=O)N2CCCC(c3cc(C(=O)NCc4ccccc4)no3)C2)cc1 (centres undefined)	none (no result: KCNH2 3.1 block, hERG WT inh)
Cc1cc(C)c(NC(=O)CN)c(C)c1	GLS inhibitor 0.89µM
CCC(C)(C)c1ccc(OCCCC[n+]2cccc(C)c2)c(C(C)(C)CC)c1	GLP1R inv ag 10µM
OC1CC2CCC(C1)N2CCCN1c2ccccc2Sc2ccc(Cl)cc21 (centres undefined)	GLP1R inv ag 2.8µM
FC(F)(F)c1cc(C(F)(F)F)c2ccc(N3CCN(c4ccc(Cl)cc4)CC3)nc2n1	KCNH2 3.1 block -90 (no result: GLS inhibitor)
Cc1cc(OCC(=O)Nc2ccc(CN3CCCCC3)cc2)ccc1Cl	KCNH2 3.1 block -86, GLP1R inv ag inconclusive
CCCOc1cccc(NC(=O)c2c(-c3ccccc3Cl)noc2C)c1	GLP1R inv ag inconclusive (no result: KCNH2 3.1 block, hERG WT inh, GLP-1R agonist)
CC1=C(c2ccc(C)c(C)c2)S(=O)(=O)N(Cc2ccc(C(=O)NCc3ccc(C)cc3)cc2)C1=O	none (no result: KCNH2 3.1 block, hERG WT inh, GLP-1R agonist)
O=C(CN1CCN(Cc2ccccc2Cl)C1=O)NCc1ccccc1Cl	GLP1R inv ag inconclusive (no result: KCNH2 3.1 block, hERG WT inh)
COc1ccc(NC(=O)CSc2nc3nc(C)c(Cc4ccccc4)c(C)n3n2)cc1OC	none (no result: KCNH2 3.1 block, hERG WT inh, GLP-1R agonist)
Cc1c(C)n(CC(O)CNc2ccccc2)c2ccccc12 (centres undefined)	GLP1R inv ag 10µM
COCCCNCCCCOc1ccc(Br)cc1C	GLP1R inv ag 2.82µM
CCCCC(CC)CCC(CC(C)C)OS(=O)(=O)O (centres undefined)	none (no result: KCNH2 3.1 block, GLP1R cytotox, GLP1R inv ag, hERG WT inh)
CCN(Cc1ccccc1)S(=O)(=O)c1ccc(C(=O)N(CCCN(C)C)c2nc3cc(OC)ccc3s2)cc1	GLP1R cytotox inconclusive, GLP1R inv ag inconclusive
COc1ccc(N2CCN(C3CCN(S(=O)(=O)c4ccc(F)cc4)CC3)CC2)cc1	none
CCOc1ccccc1NC(=O)CSc1nc2ccccc2nc1N1CCOCC1	GLP1R inv ag 10µM
O=C(NCCCN1CCN(Cc2ccccc2Cl)CC1)Nc1ccccc1	none (no result: KCNH2 3.1 block)
COc1ccccc1C(=O)Nc1cc(-c2cccc(Br)c2)nn1-c1ccccc1	none (no result: KCNH2 3.1 block, hERG WT inh, GLP-1R agonist)
CCOc1ccccc1CNCc1c(C(=O)O)n(Cc2ccc(F)cc2)c2cc(C)ccc12	none (no result: KCNH2 3.1 block, hERG WT inh)
O=C(Nc1ccc2ccccc2c1)C(c1ccccc1)C1CCCC1 (centres undefined)	GLP1R inv ag 5.01µM (no result: hERG WT inh)
CCCCNc1nc2cccnc2s1	KCNH2 3.1 block -129.5
COc1ccc2c(c1OC)C(=O)N1C2SC(C)(C)[C@H]1C(=O)NC(C)C (some centres undefined)	none
COc1ccc(-c2ccc3c(N)c(C(=O)NCc4ccc(Cl)cc4)sc3n2)cc1	none (no result: KCNH2 3.1 block, hERG WT inh, GLP-1R agonist)
CC(C)CN(CCCNC(=O)CN1N=C(c2ccc(Cl)cc2)CCC1=O)CC(C)C	none
COc1cccc(CC2(CO)CCCN(Cc3ccc(C)s3)C2)c1 (centres undefined)	GLP1R inv ag inconclusive
CCOC(=O)c1ccc(NC(=O)CSc2c(C(C)C)cnc3c2c(=O)n(C)c(=O)n3C)cc1	none (no result: KCNH2 3.1 block, hERG WT inh, GLP-1R agonist)
Cc1ccc2[nH]c3c(c2c1)CN(C(=O)CN1CC(C)OC(C)C1)CC3 (centres undefined)	none
COc1cccc(CN2CCN(C(c3ccccc3)c3ccccc3)CC2)c1O	KCNH2 3.1 block -74, GLP1R inv ag inconclusive
COc1ccc(CNC(=O)[C@]2(C)CCC[C@@]3(C)C4CC[C@@]5(C)C[C@]4(CCC32)CC5=O)cc1 (some centres undefined)	GLP1R inv ag 10µM
O=C(NC(=S)Nc1ccccn1)c1cc(-c2ccccc2)nc2ccccc12	GLP1R cytotox 2.8µM, GLP1R inv ag 4.5µM
O=C(CCc1nc(-c2ccccc2F)no1)Nc1cccc(C(F)(F)F)c1	GLP1R inv ag inconclusive (no result: KCNH2 3.1 block, hERG WT inh, GLP-1R agonist)
CCOc1ccccc1CNC(=O)CCc1cn(C)c2ccccc12	GLP1R inv ag 7.08µM
Cc1ccc(C)c(CN2CCC(CNC(=O)Nc3ccc(Cl)cc3)CC2)c1	KCNH2 3.1 block -88, GLP1R inv ag inconclusive, GLS inhibitor inconclusive
C=CCSc1nc2ccccc2c(=O)n1C1CCOC(C)(C)C1 (centres undefined)	GLP1R inv ag 10µM
CCc1ccccc1Nc1ncnc2c1cnn2-c1ccc(C)cc1C	GLP1R inv ag 12.6µM (no result: KCNH2 3.1 block, hERG WT inh, GLP-1R agonist)
Cc1ccc(CNC(=O)CN2C(=O)C3CCCCN3c3ccc(C(=O)N(C)C)cc32)cc1 (centres undefined)	none (no result: KCNH2 3.1 block, hERG WT inh, GLP-1R agonist)
O=C1N(Cc2cccc(Cl)c2)C[C@@H]2C[C@@H](c3cccn3-c3nccs3)N3CCC[C@@]123	KCNH2 3.1 block -86, GLP1R inv ag inconclusive
COc1ccccc1NC(=O)CN1CCN(CC(=O)Nc2ccc(F)cc2F)CC1	KCNH2 3.1 block -86
CC(C)CNC(=S)N(CCCO)Cc1cc2cc3c(cc2[nH]c1=O)OCO3	none
CCOC(=O)CNc1ncc([N+](=O)[O-])cc1C#N	none
CCCC[C@H](CC(=O)c1ccccc1)[C@@H](OC(C)=O)C(=O)Oc1c(C(C)C)cccc1C(C)C	GLP1R inv ag 3.5µM (no result: KCNH2 3.1 block, hERG WT inh)
CCOC(=O)N1CCc2c(sc(NCc3cccc(F)c3)c2C(=O)Nc2ccc(OCC)cc2)C1	none (no result: KCNH2 3.1 block, hERG WT inh, GLP-1R agonist)
Cc1ccc(/C=N/Nc2nc(C(C)(C)C)cs2)o1	GLP1R inv ag inconclusive (no result: hERG WT inh)
Cn1c(=O)n(CCc2ccccc2)c(=O)c2c1nc1n2CCCN1CCc1ccccc1	KCNH2 3.1 block inconclusive, GLP1R inv ag 2.2µM
CN1CCN(c2ccc(NC(=O)CSc3nnnn3-c3ccccc3Cl)cc2)CC1	GLP1R inv ag 5.01µM
